The nature of experiment [1]: qHTS assay to identify small molecule agonists of the peroxisome proliferator-activated receptor delta (PPARd) signaling pathway - cell viability counter screen (AID 743211). Further: on the % scale 0 is the no-effect control and ±100 the full control effect; nearly all actives have a fitted effect of over 55% in size. In outline:
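Counter screen for cytotoxicity run in parallel with the PPARd reporter screen. Beta-lactamase reporter HEK293H cells exposed to compounds 17 h; ATP-based CellTiter-Glo luminescence quantified viability.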

Experiment [2] has as its target Peroxisome proliferator-activated receptor delta (Homo sapiens) (UniProt Q03181). As to the kind of experiment: qHTS assay to identify small molecule agonists of the peroxisome proliferator-activated receptor delta (PPARd) signaling pathway (AID 743212; calls by dose curve;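 further: HEK293H cells with PPARd UAS beta-lactamase reporter GeneBLAzer system; on the % scale 0 is the no-effect control and ±100 the full control effect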). The gist of the method: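 Beta-lactamase reporter readout: a ratiometric FRET signal from the LiveBLAzer substrate after 2 h at room temperature. Compound exposure at 37 °C in PPARδ-bla HEK293H cells driven by an upstream activator sequence.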

A short description of experiment [3]: qHTS assay to identify small molecule agonists of the farnesoid-X-receptor (FXR) signaling pathway - cell viability counter screen (AID 743218). Further: nearly all actives have a fitted effect of over 45% in size. Further: potency means the concentration at half of the fitted maximal effect. The gist of the method:
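Viability of FXR-bla HEK 293T cells is measured by ATP-based CellTiter-Glo luminescence following 16 h compound treatment at 37 C and a prior 2 h room-temperature beta-lactamase substrate step.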

The nature of experiment [4]: qHTS assay to identify small molecule antagonists of the farnesoid-X-receptor (FXR) signaling pathway - cell viability counter screen (AID 743221; active means well fitted cell-killing curve with a large enough effect in the repeat runs, not every such curve was filed as active; further: nearly all actives have a fitted effect of over 50% in size; further: potency means the concentration at half of the fitted maximal effect). In outline: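 Multiplexed counter screen: viability of FXR-bla HEK 293T cells under agonist stimulation by chenodeoxycholic acid (50 uM, final) and test compound for 16 h at 37 C, measured by CellTiter-Glo luminescence in the reporter wells.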

Experiment [5] has as its target Vitamin D3 receptor (Homo sapiens) (UniProt P11473). As to the kind of experiment: qHTS assay to identify small molecule agonists of the vitamin D receptor (VDR) signaling pathway (AID 743222; calls by dose curve; further: on the % scale 0 is the no-effect control and ±100 the full control effect). The gist of the method: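 Fluorescence from cleaved LiveBLAzer B/G FRET substrate served as readout. VDR-bla cells had been treated 16 h at 37C with test compounds in DMSO, following a 4 h settling period, and substrate was loaded for 2 h at RT.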

Experiment [6] is described as follows: qHTS assay to identify small molecule agonists of the vitamin D receptor (VDR) signaling pathway - cell viability counter screen (AID 743224). Further: series mostly up to about 63 µM; on the % scale 0 is the no-effect control and ±100 the full control effect; nearly all actives have a fitted effect of over 50% in size. In outline: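 Compounds were pin-transferred onto VDR-bla cells plated 4 h earlier; following 16 h incubation at 37C, cell viability was quantified by CellTiter-Glo luminescence after 30 min at room temperature.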
Experiment [7] in a line: qHTS assay to identify small molecule agonists of the NFkB signaling pathway - cell viability counter screen (AID 1159515; calls by dose curve; further: series mostly up to about 61 µM; on the % scale 0 is the no-effect control and ±100 the full control effect; nearly all actives have a fitted effect of over 55% in size). The gist of the method: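 Parallel cytotoxicity counter screen in ME-180 cells carrying an NFkB-response-element beta-lactamase reporter, 2,000 cells/well. Compound exposure lasted 5 hr at 37 C, 5% CO2. Cell viability was quantified by CellTiter-Glo luminescence.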

Experiment [8] in a line: qHTS assay to identify small molecule agonists of the endoplasmic reticulum stress response signaling pathway (AID 1159516; active means well fitted activation curve with a large enough effect in the signal ratio in the repeat runs, not every such curve was filed as active; the % refers to the signal ratio; further: potency means the concentration at half of the fitted maximal effect). The gist of the method: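 Using a HeLa line with an ESRE-driven beta-lactamase gene, agonist activity was measured by FRET substrate fluorescence (460 and 530 nm emission) after cells were treated with compounds for 5 hr at 37 C and 5% CO2.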
Experiment [9] is described as follows: qHTS assay to identify small molecule agonists of the endoplasmic reticulum stress response signaling pathway - cell viability counter screen (AID 1159517; calls by dose curve;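 further: HeLa cells carrying an ER stress response element beta-lactamase reporter; series mostly up to about 61 µM; on the % scale 0 is the no-effect control and ±100 the full control effect; nearly all actives have a fitted effect of over 50% in size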). The gist of the method: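 ESRE-bla HeLa cells (1,500/well) were plated overnight at 37 C and exposed to compounds for 5 hr. After the 2 hr beta-lactamase substrate read, CellTiter-Glo went into the same wells, and luminescence was read after 30 min at room temperature.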

Experiment [10] in a line: qHTS assay to identify small molecule antagonists of the retinoid-related orphan receptor gamma (ROR-gamma) signaling pathway - cell viability counter screen (AID 1159520). Further: on the % scale 0 is the no-effect control and ±100 the full control effect; nearly all actives have a fitted effect of over 50% in size. In outline:
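Cytotoxicity was read from cellular ATP (CellTiter-Glo luminescence) after 16 hr at 37 C with 1 uM doxycycline induction. The inducer was added 2 hr after compound transfer to Tet-on ROR gamma CHO cells.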

In experiment [11] the target is Nuclear receptor ROR-gamma (Homo sapiens) (UniProt P51449). In words: qHTS assay to identify small molecule antagonists of the retinoid-related orphan receptor gamma (ROR-gamma) signaling pathway (AID 1159521; further: nearly all actives have a fitted effect of over 50% in size; further: potency means the concentration at half of the fitted maximal effect). The gist of the method:
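Cells were plated, rested 4 h at 37 C, exposed to compounds for 2 h, then given 1 uM final doxycycline hyclate to induce RORγ expression. After 16 h, ONE-Glo luminescence from the ROR response element reporter was measured.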

Experiment [12] can be described thus: qHTS assay to identify small molecule agonists of the AP-1 signaling pathway - cell viability counter screen (AID 1159525; calls by dose curve; further: nearly all actives have a fitted effect of over 55% in size). In outline: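 Intracellular ATP by Cell Titer Glo luminescence (30 min, RT) in the same ME-180 AP-1-bla wells after the 5 h compound exposure at 37 °C. Normalised to tetra n-octyl ammonium bromide and DMSO controls.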
The target of experiment [13] is Retinoic acid receptor RXR-alpha (Homo sapiens) (UniProt P19793). As to the kind of experiment: qHTS assay to identify small molecule agonists of the RXR signaling pathway (AID 1159527; calls by dose curve; further: on the % scale 0 is the no-effect control and ±100 the full control effect; nearly all actives have a fitted effect of over 35% in size). In outline:
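Cells plated at 2,000/well, rested 5 hr at 37 C, pin-dosed with DMSO compound solutions, incubated 16 hr, then loaded with B/G FRET substrate for 2 hr at RT before dual-emission fluorescence reading.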

Experiment [14] is described as follows: qHTS assay to identify small molecule antagonists of the peroxisome proliferator-activated receptor delta (PPARd) signaling pathway - cell viability counter screen (AID 743213). The gist of the method: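 HEK293H cells with the PPARd UAS-bla reporter, co-treated 17 h at 37 C with compounds and L165041 (300 nM final), were lysed with CellTiter-Glo. Luminescence indicated viable cell content.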

Experiment [15] deals with Bile acid receptor (Homo sapiens) (UniProt Q96RI1). In words: qHTS assay to identify small molecule agonists of the farnesoid-X-receptor (FXR) signaling pathway (AID 743220; active means well fitted activation curve with a large enough effect in the signal ratio in the repeat runs, not every such curve was filed as active; the % refers to the signal ratio; further: on the % scale 0 is the no-effect control and ±100 the full control effect). In outline: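 FXR-UAS-bla HEK 293T cells carrying a UAS-driven beta-lactamase reporter were plated for 5 h at 37C/5% CO2, then exposed to DMSO-dissolved Tox21 10K compounds for 16 h at 37C. A LiveBLAzer B/G FRET substrate was loaded for 2 h at room temperature before fluorescence reading.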
Sequence of Bile acid receptor (Homo sapiens) (Q96RI1 whole entry, looked up): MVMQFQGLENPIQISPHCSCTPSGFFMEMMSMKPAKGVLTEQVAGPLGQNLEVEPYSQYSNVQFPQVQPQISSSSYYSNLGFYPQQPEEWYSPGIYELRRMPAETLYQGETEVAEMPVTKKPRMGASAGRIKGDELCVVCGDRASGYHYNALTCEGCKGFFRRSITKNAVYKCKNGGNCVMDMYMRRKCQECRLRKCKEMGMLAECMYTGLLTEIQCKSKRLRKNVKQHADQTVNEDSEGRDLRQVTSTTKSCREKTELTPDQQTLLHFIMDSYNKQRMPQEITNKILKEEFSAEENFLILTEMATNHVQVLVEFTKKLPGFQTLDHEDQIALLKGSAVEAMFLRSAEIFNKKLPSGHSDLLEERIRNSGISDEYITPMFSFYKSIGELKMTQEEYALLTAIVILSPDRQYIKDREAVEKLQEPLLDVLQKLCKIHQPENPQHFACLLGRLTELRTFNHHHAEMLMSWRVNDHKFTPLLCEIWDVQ

Experiment [16] deals with Vitamin D3 receptor (Homo sapiens) (UniProt P11473). In words: qHTS assay to identify small molecule antagonists of the vitamin D receptor (VDR) signaling pathway (AID 743223; active means well fitted inhibition curve with a large enough effect in the signal ratio in the repeat runs, not every such curve was filed as active; the % refers to the signal ratio; further: potency means the concentration at half of the fitted maximal effect). The gist of the method: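 Cells carrying a VDR-driven beta-lactamase reporter (VDR-bla) were co-treated with compound and 3 nM final 1alpha,25-dihydroxyvitamin D3 for 16 h at 37C; reporter activity was measured as FRET substrate fluorescence after 2 h at room temperature.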
Sequence of Vitamin D3 receptor (Homo sapiens) (P11473 whole entry, looked up): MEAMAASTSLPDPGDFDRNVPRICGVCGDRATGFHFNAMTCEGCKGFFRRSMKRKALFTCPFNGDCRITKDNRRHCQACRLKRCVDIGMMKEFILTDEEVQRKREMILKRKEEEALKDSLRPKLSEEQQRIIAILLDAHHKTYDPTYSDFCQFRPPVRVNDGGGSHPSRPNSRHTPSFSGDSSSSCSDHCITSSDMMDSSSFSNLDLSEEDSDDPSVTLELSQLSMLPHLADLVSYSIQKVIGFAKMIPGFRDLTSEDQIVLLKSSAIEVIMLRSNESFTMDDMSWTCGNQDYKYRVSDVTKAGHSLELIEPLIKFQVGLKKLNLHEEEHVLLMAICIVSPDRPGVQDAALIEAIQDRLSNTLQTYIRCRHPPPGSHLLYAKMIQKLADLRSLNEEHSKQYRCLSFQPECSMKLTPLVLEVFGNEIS

Experiment [17] in a line: qHTS assay to identify small molecule antagonists of the vitamin D receptor (VDR) signaling pathway - cell viability counter screen (AID 743225). In outline: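 HEK293T VDR-bla; cpd + 1a,25-(OH)2D3 3 nM final, 16 h 37C/5% CO2; B/G FRET substrate 2 h RT; then CellTiter-Glo 30 min RT, luminescence.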
For experiment [18], the target named is Peroxisome proliferator-activated receptor delta (Homo sapiens) (UniProt Q03181). As to the kind of experiment: qHTS assay to identify small molecule antagonists of the peroxisome proliferator-activated receptor delta (PPARd) signaling pathway (AID 743215; active means well fitted inhibition curve with a large enough effect in the signal ratio in the repeat runs, not every such curve was filed as active; the % refers to the signal ratio;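 further: cells stimulated with agonist L165041 at 300 nM final during compound exposure; series mostly up to about 62 µM; on the % scale 0 is the no-effect control and ±100 the full control effect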). In outline: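 Plated HEK293H PPARd-bla cells rested 5 h at 37 C and 5% CO2. Compound, then agonist L165041 at 300 nM final, was added; 17 h at 37 C followed. Substrate loading, 2 h room temperature, fluorescence measured.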
Sequence of Peroxisome proliferator-activated receptor delta (Homo sapiens) (Q03181 whole entry, looked up): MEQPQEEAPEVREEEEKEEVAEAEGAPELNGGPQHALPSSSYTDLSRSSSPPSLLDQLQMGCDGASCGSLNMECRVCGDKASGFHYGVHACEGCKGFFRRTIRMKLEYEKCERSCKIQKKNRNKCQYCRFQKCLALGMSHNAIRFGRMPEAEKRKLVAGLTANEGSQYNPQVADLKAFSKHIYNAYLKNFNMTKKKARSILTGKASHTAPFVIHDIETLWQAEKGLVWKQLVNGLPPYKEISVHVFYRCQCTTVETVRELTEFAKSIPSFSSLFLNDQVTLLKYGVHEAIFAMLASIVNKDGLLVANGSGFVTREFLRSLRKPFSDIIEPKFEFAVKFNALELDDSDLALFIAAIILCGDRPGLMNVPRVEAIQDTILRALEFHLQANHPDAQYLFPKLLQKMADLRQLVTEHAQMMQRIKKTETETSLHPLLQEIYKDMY

Experiment [19] is described as follows: qHTS assay to identify small molecule agonists of the AP-1 signaling pathway (AID 1159526; calls by dose curve; further: on the % scale 0 is the no-effect control and ±100 the full control effect).
Experiment [20] concerns the target Bile acid receptor (Homo sapiens) (UniProt Q96RI1). As to the kind of experiment: qHTS assay to identify small molecule antagonists of the farnesoid-X-receptor (FXR) signaling pathway (AID 743217; active means well fitted inhibition curve with a large enough effect in the signal ratio in the repeat runs, not every such curve was filed as active; the % refers to the signal ratio; further: on the % scale 0 is the no-effect control and ±100 the full control effect). The gist of the method: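 Screen of the Tox21 10K library in quantitative HTS format using FXR-UAS-bla HEK 293T reporter cells. Agonist chenodeoxycholic acid, 50 uM final, added with compounds; 16 h incubation at 37 °C; beta-lactamase FRET fluorescence measured.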

Results filed as inconclusive are left out. Unmarked numbers belong to inactive results. The source made the active and inactive calls. Unless noted, the call rests on the fitted dose curve; in most records, active means well fitted curve in the direction sought with a large enough effect in the repeat runs; inconclusive means weak or mixed curves; inactive means no such curve, though single readings can be large; an effect the other way counts as inactive or inconclusive.

Sequence of Retinoic acid receptor RXR-alpha (Homo sapiens) (P19793 whole entry, looked up): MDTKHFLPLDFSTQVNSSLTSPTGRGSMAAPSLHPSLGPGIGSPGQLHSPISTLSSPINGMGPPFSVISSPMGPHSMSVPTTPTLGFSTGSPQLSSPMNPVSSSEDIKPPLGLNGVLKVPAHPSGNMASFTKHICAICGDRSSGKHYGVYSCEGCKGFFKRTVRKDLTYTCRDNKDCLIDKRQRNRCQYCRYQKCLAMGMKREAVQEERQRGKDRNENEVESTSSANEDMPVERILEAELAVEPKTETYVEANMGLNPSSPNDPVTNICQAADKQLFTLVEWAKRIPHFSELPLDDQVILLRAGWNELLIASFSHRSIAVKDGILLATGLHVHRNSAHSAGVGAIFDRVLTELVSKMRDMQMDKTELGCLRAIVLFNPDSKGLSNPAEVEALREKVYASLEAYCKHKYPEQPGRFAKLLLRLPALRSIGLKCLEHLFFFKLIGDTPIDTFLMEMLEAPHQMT

As for `Oc1ccc(O)c2c(O)cccc12`, the Potency result in experiment [1], in experiment [3], in experiment [4], in experiment [6], in experiment [7] and in experiment [8] was “inactive” throughout. Besides, the Potency entry in experiment [10], in experiment [11], in experiment [12] and in [13] was “inactive” in each case. Further, the result in [2], in [5] and in experiment [9] was inactive.

As for `CCCCCCCCCCCCCCCCCBr`, the Potency entry in experiment [1], in experiment [14], in experiment [3], in experiment [4], in experiment [16] and in experiment [6] was “inactive” each time. The Potency entry in experiment [17], in experiment [7] and in experiment [8] was “inactive” in each case. In addition, the compound was classed as inactive in experiment [15], in experiment [5] and in [9]. Further, in experiment [10], the activity, negative = cytotoxicity was 2.1% [at 19 µM]. The activity change, negative = inhibition in experiment [11] is 24.8% [at 19 µM]. Besides, the viability change, negative = cytotoxic in experiment [12] was 0.953% [at 15.8 µM]. Besides, the activation in [13] was -0.344% [at 15.8 µM].

For `CCc1nn(C2CCCCC2)c2cc(C3(C#N)CCC(C(=O)O)CC3)ccc12` (configuration not stated), the Potency entry in experiment [1], in experiment [14], in experiment [3], in experiment [4], in [6] and in experiment [17] was “inactive” in each case. The Potency entry in experiment [7], in [10], in experiment [12] and in experiment [13] was “inactive” each time. The result in experiment [2], in experiment [15], in [5] and in experiment [9] was inactive. For the same compound, the Potency in experiment [8] is 1.55 µM (active); in experiment [11], 27.3 µM (active).

In the case of `O=C(/C=C/c1ccc(O)c(O)c1)O[C@@H]1C[C@](O)(C(=O)O)C[C@@H](O)[C@H]1O`, the Potency result in experiment [1], in experiment [14], in [4], in experiment [6], in experiment [17] and in experiment [7] was “inactive” in each case. Moreover, the Potency entry in experiment [8], in [10], in experiment [11], in experiment [12] and in experiment [13] was “inactive” in each case. Moreover, the outcome in experiment [2] and in experiment [9] was inactive.

Take `CCN(CC)CCNC(C(=O)OCCC(C)C)c1ccccc1` (configuration not stated): the Potency result in experiment [1], in [14], in [3], in experiment [4], in [16] and in [6] was “inactive” each time. The Potency result in experiment [17], in [7], in experiment [8], in [10], in [11] and in experiment [12] was “inactive” in each case. Moreover, the Potency result in experiment [13] is “inactive”. In addition, the compound was called inactive in experiment [2], in [18], in experiment [5] and in [9].

On to `CCN(CC)CCOc1ccc2c(c1)C(=O)c1cc(OCCN(CC)CC)ccc1-2`, for which the result in experiment [2], in [5] and in experiment [9] was inactive. The Potency is 21.1 µM (active) in [3], 26.6 µM (active) in experiment [4] and 21.3 µM (active) in [16]. Further, the Potency entry in experiment [7], in experiment [8], in experiment [10], in experiment [11], in experiment [12] and in [19] was “inactive” in each case.

Consider `CC(=O)[C@@]1(O)CC[C@H]2[C@@H]3C[C@H](C)C4=CC(=O)CC[C@]4(C)[C@H]3CC[C@@]21C`, for which the Potency result in experiment [1], in [14], in experiment [3], in experiment [4], in experiment [6] and in experiment [17] was “inactive” each time. Further, the Potency entry in [7], in experiment [8], in experiment [10], in experiment [11], in [12] and in experiment [13] was “inactive” throughout. In addition, the result in experiment [2], in experiment [5] and in [9] was inactive.

As for `CNS(=O)(=O)Cc1ccc2[nH]cc(CCN(C)C)c2c1`, the Potency entry in experiment [1], in experiment [14], in experiment [4], in experiment [6], in [17] and in [7] was “inactive” in each case. Also, the Potency result in [8], in experiment [10], in experiment [11], in [12] and in experiment [13] was “inactive” throughout. The outcome in experiment [2], in experiment [15], in experiment [5] and in experiment [9] was inactive.

In the case of `CCCCCc1ccc(N)cc1`, the Potency entry in experiment [1], in experiment [3], in experiment [4], in experiment [6], in experiment [17] and in [7] was “inactive” each time. Further, the Potency result in experiment [8], in [10], in experiment [11], in experiment [12] and in [13] was “inactive” throughout. The call in experiment [2], in [5] and in experiment [9] was inactive.

For the compound `CCCCCCCCCCCCC(=O)O`, the Potency result in experiment [14], in experiment [4], in [6], in [17], in experiment [7] and in experiment [8] was “inactive” each time. In addition, the Potency result in [10], in experiment [11], in experiment [12] and in experiment [19] was “inactive” throughout. In experiment [9], the outcome was inactive.

`CCCCOc1cc(C(=O)OCCN(CC)CC)ccc1N`: the Potency entry in experiment [1], in [14], in [4], in [16], in experiment [6] and in experiment [7] was “inactive” in each case. The Potency entry in experiment [8], in [10], in experiment [11], in experiment [12] and in [13] was “inactive” each time. In addition, the compound was classed as inactive in experiment [20], in experiment [15], in experiment [5] and in experiment [9].

For the origin of these results see PubChem BioAssay (Tox21).
